From PubChem BioAssay
The source made the active and inactive calls.

Assays:
[1] = compound effects on lung adenocarcinoma cell viability – A549, calcein-AM fluorescence, 48 h, basal, profiling panel (AID 1162); details: higher = more signal
[2] = compound effects on differentiated 3T3-L1 adipocyte viability – cell-based, 3T3-L1 adipocytes, calcein-AM fluorescence, 48 h, basal, profiling panel (AID 1163); details: 3T3-L1 adipocytes viability, higher = more signal
[3] = compound effects on hepatocellular carcinoma cell viability – HepG2, calcein-AM fluorescence, 48 h, basal, profiling panel (AID 1164); details: higher = more signal
[4] = compound effects on multiple myeloma cell viability – MM1S, calcein-AM fluorescence, 48 h, basal, profiling panel (AID 1165); details: higher = more signal;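 note: viability of MM1S multiple myeloma cells under basal unstimulated conditions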
[5] = calcein-AM signal in unstimulated myeloma cells – cell-based, calcein-AM fluorescence, 48 h, PK04 Diversity Set, profiling panel (AID 1166); details: RPMI8226 myeloma viability, higher = more signal;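 note: cells grown under basal conditions without added stimulus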
[6] = JC-1 mitochondrial signal, unstimulated HepG2 cells – cell-based, JC-1 fluorescence, 24 h, 100 nL compound, profiling panel (AID 1167); details: HepG2 mitochondrial potential, higher = more signal
[7] = JC-1 mitochondrial signal, unstimulated adipocytes – cell-based, JC-1 fluorescence, 3T3-L1 adipocytes, 24 h, 100 nL compound, profiling panel (AID 1168); details: JC-1 mitochondrial fluorescence, higher = more signal, called active from +8 up or from −8 down
[8] = JC-1 mitochondrial signal, unstimulated myeloma cells – cell-based, JC-1 fluorescence, RPMI8226, 24 h, 100 nL compound, profiling panel (AID 1169); details: JC-1 mitochondrial potential fluorescence, higher = more signal
[9] = JC-1 mitochondrial signal, unstimulated MM1S myeloma – cell-based, JC-1 fluorescence, 24 h, 100 nL compound, profiling panel (AID 1170); details: MM1S mitochondrial potential, higher = more signal
[10] = resazurin metabolic signal in A549 cells – cell-based, resazurin fluorescence, 24 h, PK04 Diversity Set, profiling panel (AID 1171); details: A549 viability, higher = more signal, called active from +8 up or from −8 down
Note: test concentration not given here.

Row | SMILES | z-score [1] | z-score [2] | z-score [3] | z-score [4] | z-score [5] | z-score [6] | z-score [7] | z-score [8] | z-score [9] | z-score [10]
1 | CN(C)CCCCCCNC(=O)[C@H]1C[C@H]2C(=O)N[C@@H](CCCCN)C(=O)N2[C@H]1c1cccc(OCCO)c1 | -0.214 | 0.414 | -0.458 | -0.371 | -0.497 | 0.272 | 0.587 (inactive) | -0.636 | 0.358 | -0.0439 (inactive)
2 | C=C(C(=O)CC[C@@H](OC(=O)c1cccnc1)c1ccccc1OCCO)C(C)C | -0.125 | 0.909 | -0.599 | -1.81 | -1.08 | -1.17 | 0.208 (inactive) | -0.356 | -1.07 | -0.414 (inactive)
3 | C=CCC(OC(C)=O)[C@@H]1[C@@H](N(Cc2ccc(-c3ccccc3)cc2)C(=O)c2ccc(-c3ccccc3)cc2)c2cc(OCCCO)ccc2N1C(=O)Cc1ccc2ccccc2c1 (stereo not given in full) | -0.475 | 0.367 | 0.325 | -2.3 | -0.806 | 0.96 | -1.07 (inactive) | -0.793 | 0.292 | 1.2 (inactive)
4 | O=C1C2C=CC(C(O)Cc3ccccc3)N(n3cnnc3)C2C(=O)N1Cc1ccccc1 (stereo not given) | -0.182 | 0.549 | -0.065 | -0.304 | -1.11 | -0.532 | -0.533 (inactive) | 0.395 | 1.24 | -1.29 (inactive)
5 | COc1cc2c(cc1OC)CN(C(=O)[C@@H]1[C@H]3C(=O)O[C@H](c4ccccc4)[C@H](c4ccccc4)N3[C@H](c3ccccc3OCCO)[C@@]13C(=O)Nc1ccc(C#CCCO)cc13)CC2 | 1.26 | 0.784 | 0.665 | -0.777 | -0.803 | 0.453 | 1.2 (inactive) | -1.21 | -0.107 | 1.28 (inactive)
6 | O=C(NC1CC1)[C@@H]1c2ccccc2C(=O)N(Cc2ccccc2Cl)[C@H]1c1ccc(CO)cc1 | 3.23 | 1.4 | 2.25 | -0.867 | 0.97 | 2.95 | 0.623 (inactive) | -0.566 | 1.41 | 1.76 (inactive)
7 | CC(C)C(=C=CC[C@@H](O)c1ccc(OCCO)cc1)C[C@@H](O)c1ccccn1 | -0.343 | -1.03 | 0.411 | -0.473 | -0.3 | -0.737 | 0.00461 (inactive) | 0.0263 | -0.698 | -0.287 (inactive)
8 | NC(=O)N1C(=O)C2C(C1=O)C1C=C(c3ccc(CO)cc3)C2C(c2cccs2)N1Cc1cccc(OC(F)(F)F)c1 (stereo not given) | 1.56 | 0.868 | 0.0764 | -2.08 | -2.08 | -1.7 | 0.863 (inactive) | -0.85 | -1.67 | -0.69 (inactive)
9 | C=CC[C@@]12N=C(c3ccc(OCCCO)cc3)O[C@@H]1c1ccccc1N(C)C2=O | -0.588 | 0.596 | -1.33 | -1.79 | -2.61 | 0.0239 | 1.51 (inactive) | -1.12 | -0.767 | -0.0732 (inactive)
10 | CC1CC/C=C\[C@H]2OC34C=CCN(C(C)(C)C)C(=O)[C@H]3N(C(C)CO)C(=O)[C@@H]4C2C(=O)O1 (stereo not given in full) | 0.593 | -0.691 | 0.292 | 0.771 | -0.192 | -0.0168 | -0.43 (inactive) | -0.164 | -0.726 | -0.388 (inactive)
11 | CCCCCCc1nc(-c2cc(C)c(OC)c(C)c2)cc2c1[Si](C(C)C)(C(C)C)OC2 | -0.194 | 1.29 | 0.117 | -1.12 | -1.11 | -0.48 | -0.385 (inactive) | -0.547 | -0.288 | 1.1 (inactive)
12 | COCCOC(=O)N1C(=O)[C@@]2(c3cc(C#CCNC(N)=O)ccc31)[C@H](C(=O)Nc1nc3ccccc3s1)[C@H]1C(=O)O[C@H](c3ccccc3)[C@H](c3ccccc3)N1[C@@H]2c1ccc(OCCO)cc1 | -0.649 | 1.2 | -1.22 | -2.58 | -0.0496 | -3.26 | 1 (inactive) | -0.692 | -1.53 | 0.385 (inactive)
13 | CCCCC(CC)C(O)C1C=CC2C(=O)N(Cc3ccccc3)C(=O)C2N1n1cnnc1 (stereo not given) | -0.682 | -0.498 | -0.391 | -0.165 | -0.208 | -0.522 | -1.48 (inactive) | 0.447 | 0.533 | -0.56 (inactive)
14 | COC(=O)[C@@]1(Cc2ccccc2)[C@H]2c3cc(C(=O)N4CCCC4)n(Cc4ccc(S(C)(=O)=O)cc4)c3C[C@H]2CN1C(=O)c1ccccc1 | -0.235 | 0.949 | -0.838 | -1.09 | -1.68 | 2.43 | -1.62 (inactive) | 0.148 | -0.659 | 0.142 (inactive)
15 | O=C1C[C@@](C(=O)NCC(F)(F)F)(c2ccc([N+](=O)[O-])cc2)[C@@H](c2ccc(CO)cc2I)N1C1CCCCC1 | -0.0922 | 0.665 | -0.644 | -2.28 | -1.65 | 0.548 | -0.226 (inactive) | -0.521 | -1.02 | 0.324 (inactive)
16 | Cc1nc2cc(Br)ccc2c(=O)o1 | 0.504 | 0.703 | 0.368 | 0.729 | 0.834 | 1.37 | 0.499 (inactive) | 0.649 | 0.392 | 0.235 (inactive)

Row | SMILES | z-score [1] | z-score [2] | z-score [3] | z-score [4] | z-score [5] | z-score [6] | z-score [7] | z-score [8] | z-score [9] | z-score [10]
17 | CN1C(=O)C2C=CC(C(O)c3ccccc3)N(N(c3ccccc3)c3ccccc3)C2C1=O (stereo not given) | -0.948 | -0.669 | -0.373 | 0.0913 | -0.383 | -0.885 | -0.791 (inactive) | 0.538 | 0.102 | -0.166 (inactive)
18 | O=C1C[C@]2(c3ccc([N+](=O)[O-])cc3)C(=O)N(CC(F)(F)F)c3cc(CO)ccc3[C@H]2N1C1CCCCC1 | 1.81 | -0.677 | 0.203 | 0.0687 | 1 | 0.38 | 0.986 (inactive) | 0.247 | 1.9 | -0.745 (inactive)
19 | CN1C(=O)C2C=CC(C(O)c3ccc([N+](=O)[O-])cc3)N(N3CCCCC3)C2C1=O (stereo not given) | -0.234 | -0.69 | -0.384 | -0.324 | -0.721 | -1.24 | -0.927 (inactive) | 0.0849 | 0.134 | -0.197 (inactive)
20 | CCCC[C@@H]1C[C@H]1[C@@H](NC(=O)c1ccco1)c1ccccc1C(F)(F)F | -2.09 | -1.51 | -0.489 | -1.1 | -0.484 | -1.7 | -1.22 (inactive) | -0.583 | -0.481 | -0.26 (inactive)
21 | CN(C)C(=O)[C@]1(Cc2ccccc2N=[N+]=[N-])N=C(c2ccc(OCCCO)cc2)O[C@@H]1c1ccccc1N=[N+]=[N-] | 0.03 | 0.899 | -0.468 | -3.3 | -3.67 | 1.53 | 1.41 (inactive) | -0.946 | -1.8 | -2.16 (inactive)
22 | O[C@@H](Cc1ccccc1)[C@H]1C2C=CCCC=C2CN1Cc1cccc(Cl)c1 (stereo not given in full) | 0.675 | -0.0495 | 1.31 | -3.23 | -2.25 | -0.241 | -0.173 (inactive) | -0.771 | -2.86 | -0.462 (inactive)
23 | COCCOC(=O)N1C(=O)[C@@]2(c3cc(C#CCC(C(=O)OC)C(=O)OC)ccc31)[C@H](c1ccccc1OCCO)N1[C@H](c3ccccc3)[C@H](c3ccccc3)OC(=O)[C@H]1[C@@H]2C(=O)NC[C@H](O)c1ccccc1 | -0.0256 | 0.821 | 0.015 | -3.44 | -3.9 | -0.187 | 2.16 (inactive) | -0.776 | -1.81 | -0.55 (inactive)
24 | O=C1O[C@H](c2ccccc2)[C@H](c2ccccc2)N2[C@H]1[C@@H](C(=O)N1CCCCCCC1)[C@]1(C(=O)Nc3ccc(C#CCCO)cc31)[C@H]2c1ccccc1OCCO | 0.405 | 0.911 | 0.518 | -1 | -3.71 | 0.42 | 0.757 (inactive) | -1.3 | -1.11 | 0.458 (inactive)
25 | CCCCCN1CC=CC23O[C@@H]4/C=C\CCC(C)OC(=O)C4[C@H]2C(=O)N(C(C)CO)[C@@H]3C1=O (stereo not given in full) | 0.342 | 0.287 | 0.356 | 0.508 | 0.311 | 0.558 | -0.00375 (inactive) | 0.724 | -0.759 | 1.02 (inactive)
26 | CC(C)N1C(=O)C[C@@](C(=O)NCC(F)(F)F)(c2ccc([N+](=O)[O-])cc2)[C@H]1c1ccc(CO)cc1 | 1.41 | 1.13 | -0.0704 | -0.464 | -1.66 | 0.868 | -0.502 (inactive) | -0.564 | -1.51 | 0.201 (inactive)
27 | O=C1O[C@@H](c2ccccc2)[C@@H](c2ccccc2)N2[C@@H](c3ccccc3OCCO)[C@]3(C(=O)Nc4ccc(C#CC5=CCCCC5)cc43)[C@@H](C(=O)N3CCCCCCC3)[C@H]12 | -1.66 | 0.25 | 0.297 | -3.09 | -2.79 | 1.19 | -1.85 (inactive) | -0.715 | -1.75 | -0.312 (inactive)
28 | C=CC[C@]1(C(=O)NCCCOC)N=C(c2ccc(OCCCO)cc2)O[C@H]1c1ccccc1CN=[N+]=[N-] | 0.566 | 0.243 | 0.716 | -1.86 | -0.134 | 1.76 | -0.299 (inactive) | -1.25 | -0.142 | -0.0227 (inactive)
29 | O=C(NCCN1CCOCC1)C1N=C(c2ccc(OCCCO)cc2)N(c2ccccc2)O1 (stereo not given) | 0.264 | -0.126 | 0.291 | 0.66 | -0.425 | 0.0176 | 0.653 (inactive) | -1.28 | 1.27 | 0.712 (inactive)
30 | CC(C)C(O)C1C=CC2C(=O)NC(=O)C2N1Nc1ccc(Cl)cc1Cl (stereo not given) | -1.06 | -0.699 | -0.401 | -0.687 | -0.644 | -2.25 | -1.12 (inactive) | -0.161 | -0.143 | -0.883 (inactive)
31 | C=CCNC(=O)[C@H]1[C@@H]2C(=O)O[C@@H](c3ccccc3)[C@@H](c3ccccc3)N2[C@@H](c2ccccc2OCCO)[C@]12C(=O)Nc1ccc(C#CCC(C(=O)OC)C(=O)OC)cc12 | 0.246 | -0.72 | -0.845 | -3.34 | -4.63 | -0.64 | 2.62 (inactive) | -1.32 | -2.23 | 0.545 (inactive)
32 | O=C(CS)NCCCCCCNC(=O)[C@@H]1C[C@@H]2C(=O)NCC(=O)N2[C@@H]1c1cccc(OCCO)c1 | 0.861 | -0.356 | 0.381 | 0.38 | 0.754 | 0.502 | 0.475 (inactive) | 0.116 | -0.502 | -0.489 (inactive)
